High-throughput results: PubChem BioAssay, several laboratories
Shown are actives, neighbours in structure and some others; about 3.8% of the full set was active somewhere.
TIM10 inh: growth inhibitors of isogenic TIM10 control yeast, primary screen, counter-screen for tim10-1 yeast inhibitor project, luminescence, uHTS; AID 463195, 2010; 330,000 compounds, 1.4% hits; S. cerevisiae TIM10 strain growth, BacTiter-Glo luminescence, 24 h; inhibition, % at 10 µM;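 active = inhibition of 40% or more at the single tested concentration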;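 also: wild-type TIM10 isogenic control strain grown at permissive 25 °C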
Beta2AR agonist: beta2AR agonists driving receptor internalization, primary screen, cell-based, FAP fluorogen, flow cytometry. Am2.2-beta2AR cells. 340,000 compounds, 0.43% hits. AID 504454, 2011. response, % (no concentration beside the values);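 active = response above a set limit, near 3 SD of response in nonfluorescent compounds, cut at about 42% in these data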
Target sequence (P07550 whole entry, looked up): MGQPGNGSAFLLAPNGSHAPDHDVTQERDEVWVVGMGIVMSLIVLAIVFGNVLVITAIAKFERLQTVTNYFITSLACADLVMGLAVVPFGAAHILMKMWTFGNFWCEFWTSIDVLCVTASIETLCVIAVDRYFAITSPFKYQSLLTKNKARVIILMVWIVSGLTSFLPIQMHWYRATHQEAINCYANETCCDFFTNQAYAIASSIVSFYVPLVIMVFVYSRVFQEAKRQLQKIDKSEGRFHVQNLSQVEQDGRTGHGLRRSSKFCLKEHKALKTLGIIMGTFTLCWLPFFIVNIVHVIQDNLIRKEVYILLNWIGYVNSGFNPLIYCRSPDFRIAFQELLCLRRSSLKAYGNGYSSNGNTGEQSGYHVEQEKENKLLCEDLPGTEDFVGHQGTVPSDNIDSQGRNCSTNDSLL
PfHsp90 set2: growth inhibition of PfHsp90-expressing yeast, primary screen, antimalarial PfHsp90 inhibitor project, S. cerevisiae, BacTiter-Glo luminescence, single point, set 2. BacTiter-Glo ATP, 48 h; yeast lacking PDR1 and PDR3 efflux regulators. inhibition, % at 9.4 µM. 310,000 compounds, 0.32% hits. AID 504621, 2011;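 active = every replicate shows inhibition above about 80%, whatever the replicate mean, limit read from the data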
tim10-1 inh: growth inhibitors of tim10-1 mutant yeast, primary screen, luminescence, uHTS; S. cerevisiae tim10-1 ts strain growth, BacTiter-Glo, 24 h; inhibition, % at 20 µM; 330,000 compounds, 2.2% hits; AID 463190, 2010;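 active = inhibition of at least 40%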;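 also: mutant grown at 25 °C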
tim23-1 inh: growth inhibitors of tim23-1 mutant yeast, primary screen, luminescence, uHTS; AID 463212, 2010; inhibition, % at 20 µM; 330,000 compounds, 1.3% hits; S. cerevisiae tim23-1 growth, BacTiter-Glo luminescence, 24 h;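 active = growth inhibition of the mutant yeast at or above 50%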;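 also: temperature-sensitive mutant grown at 25 °C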
tim10-1 conf: growth inhibitors of tim10-1 mutant yeast, confirmation, single concentration, luminescence, S. cerevisiae; shares compounds with tim10-1 inh; inhibition, % at 20 µM; S. cerevisiae tim10-1 ts strain growth, BacTiter-Glo, 24 h; AID 463213, 2010; 7,400 compounds, 56% hits;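 active = inhibition of yeast growth at or above a set limit in either of two repeat tests at 20 µM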;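 also: tim10-1 mutant grown at permissive 25 °C to find synthetic lethal compounds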
tim10 confirm: growth inhibitors of wild-type TIM10 yeast, confirmation, counter-screen for tim10-1 synthetic lethality project, single concentration, luminescence, S. cerevisiae | shares compounds with TIM10 inh | S. cerevisiae tim10 strain growth, BacTiter-Glo luminescence, 24 h | inhibition, % at 10 µM | 4,600 compounds, 63% hits | AID 463215, 2010;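 active = inhibition of yeast growth at or above a set limit in either of two replicates at 10 µM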; also: this counterscreen used the strain with wild-type TIM10
Numbers stand for hits; – = inactive; · = no result given.

SMILES	TIM10 inh	Beta2AR agonist	PfHsp90 set2	tim10-1 inh	tim23-1 inh	tim10-1 conf	tim10 confirm
Cc1ccc(Nc2ncnc3ccccc23)cc1	–	–	–	–	–	·	·
Cc1ccc(C2CC(=O)NC(SCc3ccccc3)=C2C#N)cc1 (stereo unspecified)	–	–	–	–	–	·	·
N/C(Cc1ccc(Cl)cc1)=N\OC(=O)c1ccc2ccccc2c1	75	–	–	64	–	60	–
CC1(C)CC(=O)c2c(O)cc(OCc3ccc(Br)cc3)cc2O1	–	–	–	–	–	·	·
CC(=O)Nc1ccc(NC(=O)c2ccc(OCc3c(C)noc3C)cc2)cc1	–	–	–	–	–	·	·
CCN(CC)S(=O)(=O)c1ccc(N2CCc3ccccc3C2)nc1	50	–	–	43	–	32	41
CCc1ccccc1NC(=S)/N=C(\N)Nc1nc(C)c2cc(C)ccc2n1	44	–	–	45	–	–	–
CC(C)CNC(=O)c1c2c(nc3ccccc13)-c1ccccc1CC2	–	–	·	–	–	·	·
CC(=O)Nc1ccc2c(c1)C(=O)c1cccc(C(=O)O)c1-2	·	–	–	·	·	·	·
N/C(Cc1ccc([N+](=O)[O-])cc1)=N\OC(=O)Cc1ccc(Cl)cc1	41	–	–	66	–	–	77
COc1ccccc1C(=O)Nc1nnc(S(=O)(=O)N2CCCCCC2)s1	–	–	–	–	–	·	·
C[C@H](CO)N1C[C@H](C)[C@@H](CN(C)S(=O)(=O)c2ccccc2)Oc2c(NS(=O)(=O)c3ccccc3)cccc2C1=O	–	–	–	–	–	·	·
Cn1ccnc1COc1ccc(C=O)cc1	–	–	–	–	–	·	·
Cc1nn(C)c(C)c1NC(=O)Nc1ccc(Cl)c(Cl)c1	40.2	–	–	60.2	–	57.8	–
CC(C)Cn1c(=S)[nH]c2cc(Cl)ccc21	50.0	–	–	42.8	–	–	–
CCOc1c(OC(C)=O)ccc(/C=C2\N=C(SCC)SC2=O)c1[N+](=O)[O-]	45	–	–	50	–	46	31
Cc1cc2nc3c(nc2cc1C)C1(C(=O)N(C)C)CCC3(C)C1(C)C (stereo unspecified)	–	–	–	–	–	·	·
Cc1ccc2c(c1)sc(-c1ccc(N(C)C)cc1)[n+]2C	85	–	–	70	–	74	82
CCN(CC(=O)Nc1ccc(NC(C)=O)cc1)C(=O)c1cc(-c2ccccc2Cl)nc2ccccc12	·	–	–	·	·	·	·
COCCN(CC(=O)Nc1cc(Cl)ccc1-n1cncn1)Cc1nc2ccccc2c(=O)[nH]1	–	–	–	–	–	·	·
O=C(Nc1ccc2nc(-c3ccco3)[nH]c2c1)c1cccs1	66	–	–	–	–	–	–
Cc1ccc2c(c1)/C(=C/c1ccccc1)C(=O)N2	49	–	–	55	–	39	62
Cc1nn(C)c(C)c1NC(=O)Nc1cccc(C(F)(F)F)c1	–	–	–	–	–	·	·
O=C(O)c1cnc(-c2ccccc2)nc1Sc1cccc(Cl)c1	–	–	·	–	–	·	·
CCOc1cc(/C=C2\N=C(SCC)SC2=O)cc([N+](=O)[O-])c1OC(C)=O	–	–	–	–	–	·	·
SMILES	TIM10 inh	Beta2AR agonist	PfHsp90 set2	tim10-1 inh	tim23-1 inh	tim10-1 conf	tim10 confirm
CC(C)CN1C(=O)/C(=C/c2cccs2)NC1=S	48.2	–	–	42.8	–	–	40.5
COc1ccc(CC(=O)O/N=C(\N)c2ccc(OC)cc2)cc1	–	–	–	–	–	·	·
CC(=O)C(Sc1nc(N(C)C)nc(N(C)C)n1)C(=O)Nc1ccccc1 (stereo unspecified)	97	–	–	40	–	–	–
O=C(CNc1cccc(C(F)(F)F)c1)N/N=C/c1cccc(Br)c1	49	–	–	44	–	–	–
COC(C/C=C\C(=O)[C@H](C)OCc1ccccc1)OC	42	–	–	44	–	42	–
COc1ccc(OCC(=O)OCC(=O)NC2CCCCC2C)cc1 (stereo unspecified)	–	–	–	–	–	·	·
CCCN(CCC)C(=S)NC(=O)c1ccc(Cl)cc1Cl	40.1	–	–	54.4	–	–	37.2
COc1ccc(NC(=O)/C(C#N)=C/c2c(C)nn(-c3ccc(F)cc3)c2Cl)cc1OC	48.9	–	–	50.8	–	45.2	42.1
NC(=NCCc1ccccc1)c1cccc([N+](=O)[O-])c1	–	–	–	–	–	·	·
O=S(=O)(c1cccc(-c2nc3ccccc3s2)c1)N1CCCC1	44.0	–	–	48.4	–	34.4	41.8
On1c(-c2ccccc2)nc2ccccc21	–	–	–	–	–	·	·
COc1ccc(OC)c2c1C(=O)C(Cl)=C(Cl)C2=O	96	97	110	91	–	94	99
CCc1ccc(OCC(=O)O/N=C(\N)Cc2ccc([N+](=O)[O-])cc2)cc1	60	–	–	57	–	73	41
Cc1coc2c1C(=O)C(=O)c1c-2ccc2c1CCCC2(C)C	44	–	–	48	–	38	37
CCc1c(C)sc(NC(=O)c2cc(C(C)C)on2)c1C#N	–	–	–	–	–	·	·
COc1cccc(/C=c2\sc3nc(-c4cccs4)nn3c2=O)c1OC	51.0	–	–	42.0	–	33.1	–
Fc1ccc2c(c1)C(c1ccc(N3CCOCC3)cc1)=NNC(c1cccs1)=N2	54.7	–	·	41.5	–	–	35.8
Cc1cc2cc(C)c(NCCNC(=O)c3ccccc3Cl)nc2cc1C	44	–	–	42	–	–	–
CN1CCN(c2ccccc2NC(=O)c2ccc(-c3ccc(Cl)cc3Cl)o2)CC1	46.0	–	–	56.0	–	54.8	48.2
O=C(Nc1ccc(Cl)c([N+](=O)[O-])c1)ONC1=NCCCCC1	54.1	–	–	78.1	–	76.9	46.0
O=C(COc1ccc([N+](=O)[O-])cc1)N1CCN(c2nnc(-c3ccccc3)c3ccccc23)CC1	–	–	–	–	–	·	·
Cn1c(-c2ccccc2)cc2ccccc21	–	–	–	–	–	·	·
COc1cccc(C2=Nc3cccc4cccc(c34)N2)c1	–	–	–	–	–	·	·
NS(=O)(=O)c1cccc(NC(=O)CCSc2ccccc2Cl)c1	–	–	–	–	–	·	·
CCN(C(=O)COC(=O)C1CCC(C(C)(C)C)CC1)c1c(N)n(Cc2ccccc2)c(=O)[nH]c1=O (stereo unspecified)	·	–	–	·	·	·	·
